# Sampled rows, rich in hits. Any-hit rate of the full collection: about 2.8%.
# CF NFkB block: cystic fibrosis NF-kB activation inhibition | KKLEB NF-kB-GFP reporter, PAF-induced, GFP fluorescence overnight | inhibition, % at 5 µM | hit rate 0.86% among 360,000 | AID 588850;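 active = at least 50% inhibition at 5 µM, scaled per plate between neutral and stimulator controls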;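 also: PAF is a Pseudomonas aeruginosa culture filtrate used as stimulus; plate controls were PAF-stimulated DMSO wells for no effect and unstimulated DMSO wells for full effect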
# Peg3 promoter: Peg3 promoter activity inhibition | hit rate 1.7% among 360,000 | HeLa PEG-Prom luciferase reporter, luminescence, overnight | inhibition, % at 20 µM;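 active = inhibition of at least 50% at 20 µM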
# HIF-2a block: HIF-2a inhibition. 786-0 RCC cells HIF-2a reporter, luciferase luminescence, overnight. inhibition, % at 18.8 µM. hit rate 0.72% among 360,000. AID 624352;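 active = inhibition of the luminescence signal of 40% or more relative to plate controls, in a single-dose primary screen at 18.75 µM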
# KKLEB cytotox: reduces viability of KKLEB cystic fibrosis airway cells. KKLEB CF airway cells viability, ATPlite luminescence, overnight; active compounds read low; cells stimulated with P. aeruginosa culture filtrate. activity change (cytotoxicity), % at 5 µM. hit rate 0.36% among 360,000;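 active = corrected activity change at or below -50% at 5 µM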
# Shn3 3UTR inh: Schnurri-3 reporter inhibition in Clone20 osteoblasts; Clone20 osteoblast Shn3 3'UTR firefly luciferase, 24 h; inhibition, % at 12.5 µM; hit rate 0.52% among 360,000; AID 588674;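 active = mean inhibition of at least 75% with every replicate also reaching 75%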;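 also: 0% = median of neutral control wells and 100% = pilot-screen positive control compound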
# TRPM1 prom inh: reduces MITF-dependent TRPM1 promoter luciferase signal; hit rate 0.83% among 330,000; inhibition, % at 12.5 µM; SK-MEL-5 TRPM1 promoter luciferase, 24 h; AID 488899;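 active = mean inhibition across replicates of 60% or more, whatever share of single replicates reaches that level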
# The depositor's hits bear a star; . = not tested or not shown.
SMILES,CF NFkB block,Peg3 promoter,HIF-2a block,KKLEB cytotox,Shn3 3UTR inh,TRPM1 prom inh
O=C(/C=C/c1ccccc1)CCN1CCOCC1,7,92*,-8,-7,31,-3
O=C(Nc1ccc(NC(=O)c2ccco2)nc1)c1ccco1,-10,-29,-36,9,-5,5
CC[n+]1c(C=C2C=C(C)OC(C)=C2)sc2ccccc21,-22,28,2,-5,77,74*
O=S(=O)(Nc1cccc2cccnc12)c1ccc(S(=O)(=O)N2CCCC2)cc1,-13,50*,7,14,27,13
Cc1ccc(C(=O)N2C(CC(=O)Nc3ccc(Cl)cc3)C(=O)NC3CCCCC32)cc1 (stereo not drawn),-3,17,18,-3,17,2
C[C@H]1CN([C@@H](C)CO)C(=O)c2cc(C3=CCCC3)cnc2O[C@@H]1CN(C)C(=O)c1ccncc1,-22,-3,-2,10,-7,.
Cc1cc(C)n(-c2ccc([N+](=O)[O-])cc2)n1,14,107*,-2,13,-1,1
c1csc(CNc2ncnc3sccc23)c1,12,6,0,-2,89*,29
CC(=O)Nc1nc(C)c(-c2csc(Nc3cccc([N+](=O)[O-])c3)n2)s1,86*,47,-31,-39,37,45
COc1cc(CNCCNC(=O)c2nonc2N)ccc1OCc1ccc(Cl)cc1,11,88*,-45,-5,82,-7
Cc1ccc(S(=O)(=O)Nc2cccc(C(=O)N3CCC(C(N)=O)CC3)c2)cc1,-9,1,11,6,6,3
CCN1/C(=C/c2ccc3cc(C)ccc3[n+]2CC)Sc2cc(C)c(C)cc21,-11,52*,11,-14,35,69*
O=C(O)c1ccc(/C=N\Nc2ccc(S(=O)(=O)N3CCOCC3)cc2[N+](=O)[O-])cc1,4,3,16,8,14,-2
N=c1n(Cc2ccccc2)c2ccccc2n1CC(O)COc1ccc(Cl)cc1Cl (stereo not drawn),16,104*,7,-28,92*,98*
Cc1ccccc1NS(=O)(=O)c1ccc(OCC(=O)N2CCCC2)cc1,-24,21,6,37,-2,-6
CC(C)(C)c1nn(-c2ccccc2)c2[nH]c(=O)c(CNc3ccc4c(c3)OCCO4)cc12,57*,-19,-28,16,13,41
Nc1[nH]n2c(=O)cc(-c3ccccc3)nc2c1N=Nc1ccc(S(N)(=O)=O)cc1,-2,11,10,-7,3,8
CC(C)(C)OC(=O)NCCc1nnc(S(=O)(=O)Cc2ccc(Cl)cc2Cl)o1,60*,47,3,-12,-16,4
N#CC1=C(N)N2C(=C(C#N)C1c1cccc(Br)c1)Nc1ccccc12 (stereo not drawn),42,40,3,-50*,88*,51
C[C@@H]1O[C@H](CCc2cccc(Cl)c2)CC2=C1C(=O)OC(C)(C)O2,.,.,4,.,.,.
COc1ccc(N2C(=O)C(Cl)=C(Oc3cccc(OC)c3)C2=O)cc1,12,107*,93*,4,36,24
NC(=O)c1cc(N2C(=O)C=CC2=O)ccc1Cl,1,30,-1,4,94*,3
COc1ccc(C(C(=O)NC(C)(C)C)n2c(=O)c(-c3ccccc3)nc3ccccc32)cc1 (stereo not drawn),.,.,6,.,.,.
CCN(Cc1ccc2c(c1)OCO2)C(=O)/C=C/c1cccc(Br)c1,3,-53,-81,-12,-6,-10
O=C1CC(Sc2nnnn2C2CCCCC2)C(=O)N1c1ccccc1 (stereo not drawn),-6,85*,15,-4,25,1
CC(=O)c1ccc(OCCOc2ccc(Cl)c3cccnc23)cc1,11,6,6,9,-13,1
Cc1cc2c([nH]c3ccccc32)c2c1OC(C)(C)C=C2,16,-390,-281,-14,-104,-86
CCCCN1CC(COC)Oc2cccc(F)c2S1(=O)=O (stereo not drawn),15,-12,-3,-7,-7,3

# Screening results (PubChem BioAssay)
